Measured values published in the supplement of paper PMC12669032.

Columns and labels:
Roseburia intestinalis = assay: growth AUC relative to DMSO control (median of replicates) (fraction); higher = more growth (less inhibition), active = hit call of the paper; details: 20 µM; 24 h
Outline: (§1)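 Area under the growth curve was normalised to the plate median of solvent-only wells, except on the industrial chemical plate, where row and column medians were used. Curves came from gut bacterial monocultures grown anaerobically at 37 °C in mGAM with 20 µM compound (1% DMSO), starting at OD600 0.05 and read at OD600 every hour for 24 h. The minimum OD of each curve was set to 0, and values are medians of three biological replicates grown on separate days.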

Streptococcus salivarius = assay: as above; details: 20 µM; 24 h
Outline: as §1

SMILES | growth AUC (Roseburia intestinalis) | growth AUC (Streptococcus salivarius)
CCN(Cc1ccc(Cl)nc1)/C(=C/[N+](=O)[O-])NC | 1 (inactive) | 1 (inactive)
Clc1ccc(C2(Cn3cncn3)OCCO2)c(Cl)c1 | 0.948 (inactive) | 0.915 (inactive)
CC(=O)CC(c1ccc(Cl)cc1)c1c(O)c2ccccc2oc1=O (stereo not drawn) | 1.04 (inactive) | 0.987 (inactive)
CN(C)C(=S)[S-].CN(C)C(=S)[S-].[Zn+2] | 0.792 (inactive) | 0.925 (inactive)
O=C(Nc1ccccc1)Nc1cnns1 | 0.918 (inactive) | 0.891 (inactive)
COc1ccc(C(c2ccc(OC)cc2)C(Cl)(Cl)Cl)cc1 | 0.987 (inactive) | 0.992 (inactive)
CNC(=O)O/N=C(\C)SC | 0.994 (inactive) | 0.973 (inactive)
COCC(=O)N(c1c(C)cccc1C)[C@H](C)C(=O)OC | 0.966 (inactive) | 1.02 (inactive)
CCOP(=O)(OCC)O/C(=C/Br)c1ccc(Cl)cc1Cl | 0.995 (inactive) | 0.975 (inactive)
CC/C(=N\OC/C=C/Cl)C1=C(O)CC(C2CCOCC2)CC1=O (stereo not drawn) | 1.02 (inactive) | 0.994 (inactive)
CC1CNC(=S)N1 (stereo not drawn) | 1.02 (inactive) | 1 (inactive)
Oc1cc(Cl)cc(Cl)c1 | 1.01 (inactive) | 1 (inactive)
Oc1ccc(Cl)cc1Cl | 0.907 (inactive) | 0.901 (inactive)
O=P(Oc1ccccc1)(Oc1ccccc1)Oc1ccccc1 | 0.937 (inactive) | 0.957 (inactive)
